About 83,000 compounds went through this panel and 20% of them were active in at least one assay; those are over-represented in the sample as a whole.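 Results are percent growth after 48 hours of single-concentration exposure. 100 means growth as in untreated cells, lower positive values show inhibition; negative values down to -100 show cell death.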 A number with no mark means an inactive call. The source made the active and inactive calls. The calls were made as follows: active = growth percent below 10; inactive = the rest.

Assay in all cases: NCI-60 one-dose screen, 48 h (100 = growth as untreated, 0 = no growth, -100 = all killed)
One assay concerns NCI-H226 lung. To be noted: 10 µM.
The next assay has as its system HOP-62 NSCLC. Particulars: 10 µM.
In another assay the test system is NCI-H460 lung. To be noted: 10 µM.
A further assay concerns A549/ATCC NSCLC. Particulars: 10 µM.
The subject of a further assay is DU-145 prostate. Particulars: 10 µM.
A further assay concerns SF-268 CNS. Particulars: 10 µM.
A further assay relates to SF-295 CNS. Particulars: 10 µM.
For another assay, the system named is SF-539 CNS. Particulars: 10 µM.
For a further assay, the system named is UACC-257 melanoma. To be noted: 10 µM.
In another assay the test system is M14 melanoma. Particulars: 10 µM.
The subject of another assay is HCT-15 colon. To be noted: 10 µM.
In a further assay the test system is HT29 colon. Particulars: 10 µM.
For a further assay, the system named is SNB-75 CNS. Particulars: 10 µM.
The next assay concerns SNB-19 CNS. To be noted: 10 µM.
For a further assay, the system named is U251 CNS. To be noted: 10 µM.
A further assay has as its system SK-MEL-5 melanoma. Particulars: 10 µM.
The test system of a further assay is UACC-62 melanoma. Particulars: 10 µM.
A further assay has as its system SK-MEL-28 melanoma. Particulars: 10 µM.
The test system of another assay is SK-MEL-2 melanoma. Particulars: 10 µM.
A further assay relates to HL-60(TB) leukemia. Particulars: 10 µM unless noted.

With `Cc1c2oc3c(C)ccc(C(=O)N[C@@H]4C(=O)N[C@H](C(C)C)C(=O)N5CCC[C@H]5C(=O)N(C)CC(=O)N(C)[C@@H](C(C)C)C(=O)OC4C)c3nc-2c(C(=O)N[C@@H]2C(=O)N[C@H](C(C)C)C(=O)N3CC(=O)C[C@H]3C(=O)N(C)CC(=O)N(C)[C@@H](C(C)C)C(=O)OC2C)c(N)c1=O` (stereo partly drawn), the growth in the assay on NCI-H226 lung is -4.29% (active); in the assay with HOP-62 NSCLC, -21% (active); with NCI-H460 lung it was 5.56% (active); in the assay on A549/ATCC NSCLC, 8.06% (active); in the assay on DU-145 prostate, 12.8%; in the assay on SF-268 CNS, -9.63% (active). For the same compound, the growth in the assay with SF-295 CNS was 1.34% (active); with SF-539 CNS, -28.4% (active); in the assay with UACC-257 melanoma it was -28% (active); in the assay on M14 melanoma it was -8.68% (active); with HCT-15 colon it was 3.67% (active); in the assay on HT29 colon it was 1.14% (active). Also, the growth in the assay on SNB-75 CNS was -70.6% (active); in the assay on SNB-19 CNS, 4.37% (active); with U251 CNS, 1.58% (active); in the assay on SK-MEL-5 melanoma, -48.6% (active); with UACC-62 melanoma, -57.5% (active); in the assay on SK-MEL-28 melanoma, -27.8% (active). In the assay with SK-MEL-2 melanoma, the growth was -68.5% (active).
For `O=C(/C=C/c1ccc(F)cc1)c1nc2ccccc2n1Cc1ccc(F)cc1`, the growth in the assay with NCI-H226 lung is -35.7% (active); in the assay on HOP-62 NSCLC, -1.76% (active); in the assay with NCI-H460 lung, 6.65% (active); with A549/ATCC NSCLC, 27.2%; with DU-145 prostate, 18.4%; with SF-268 CNS, 16.2%. Moreover, the growth in the assay with SF-295 CNS is -10.9% (active); with SF-539 CNS, -63.5% (active); in the assay on UACC-257 melanoma it was 25.6%; in the assay on M14 melanoma, -3.51% (active); in the assay on HCT-15 colon, -61% (active); in the assay on HT29 colon, -30.5% (active). For the same compound, the growth with SNB-75 CNS was 20.6%; with SNB-19 CNS, 13.8%; in the assay with U251 CNS it was -56.3% (active); with SK-MEL-5 melanoma, 21.1%; in the assay on UACC-62 melanoma it was -41.7% (active); in the assay on SK-MEL-28 melanoma it was -15.8% (active). In addition, the growth in the assay with SK-MEL-2 melanoma is 21.3%; in the assay on HL-60(TB) leukemia, 6.99% (active).
For the compound `C#CCCCN(CCNc1ccnc2cc(Cl)ccc12)C(=O)CCC(=O)O[C@@H]1O[C@@H]2OC3(C)CC[C@H]4[C@H](C)CC[C@@H]([C@H]1C)[C@@]24OO3`, the growth is 44.9% with NCI-H226 lung; 58.9% in the assay with HOP-62 NSCLC; 40.6% in the assay on NCI-H460 lung; 40.8% in the assay with A549/ATCC NSCLC; 59.1% in the assay with DU-145 prostate; 56.9% in the assay with SF-268 CNS. In addition, the growth in the assay with SF-295 CNS was 33.8%; in the assay with SF-539 CNS it was 39.2%; in the assay with UACC-257 melanoma, 29.3%; in the assay with M14 melanoma, 37.7%; in the assay on HCT-15 colon, 12.1%; in the assay on HT29 colon it was 4.95% (active). Further, the growth was 67% with SNB-75 CNS; 56.5% in the assay on SNB-19 CNS; 45.7% with U251 CNS; -36.1% (active) with SK-MEL-5 melanoma; 31.4% with UACC-62 melanoma; 44.1% in the assay with SK-MEL-28 melanoma. Moreover, the figures for the growth with SK-MEL-2 melanoma and in the assay with HL-60(TB) leukemia were 43.9% and -26.3% (active), respectively.
`CCOP(=O)(OCC)C(NC(C)=O)C(=O)SCCN` (stereo not drawn): the growth with NCI-H226 lung was 106%; with HOP-62 NSCLC, 107%; in the assay with NCI-H460 lung, 121%; with A549/ATCC NSCLC it was 107%; in the assay with DU-145 prostate, 122%; in the assay on SF-268 CNS, 125%. Further, the growth with SF-295 CNS was 93.2%; with SF-539 CNS, 97.5%; in the assay on UACC-257 melanoma it was 96.2%; in the assay with M14 melanoma, 106%; with HCT-15 colon it was 102%; in the assay with HT29 colon it was 113%. Besides, the growth in the assay on SNB-75 CNS was 99.1%; in the assay with SNB-19 CNS it was 96.9%; in the assay with U251 CNS, 106%; with SK-MEL-5 melanoma it was 99.1%; in the assay on UACC-62 melanoma, 95.8%; with SK-MEL-28 melanoma it was 108%. Moreover, the results for the growth with SK-MEL-2 melanoma and in the assay with HL-60(TB) leukemia were 112% and 99.2%, respectively.
For `CC1=C(COCCOC(=O)c2ccc(S(=O)(=O)F)cc2)C2=C(C)C3(CC3)[C@@](C)(O)C(=O)C2=C1`, the growth was -39.9% (active) with NCI-H226 lung; -27.5% (active) in the assay on HOP-62 NSCLC; 2.07% (active) in the assay with NCI-H460 lung; 4.56% (active) in the assay on A549/ATCC NSCLC; -3.95% (active) with DU-145 prostate; 12.9% in the assay with SF-268 CNS. The growth in the assay with SF-295 CNS is -11.8% (active); with SF-539 CNS it was -76.2% (active); in the assay with UACC-257 melanoma it was -31.6% (active); in the assay with M14 melanoma, 11.1%; with HCT-15 colon, -29.6% (active); with HT29 colon, -28.5% (active). For the same compound, the growth in the assay with SNB-75 CNS was -15.9% (active); with SNB-19 CNS it was -10.6% (active); in the assay on U251 CNS, 4.59% (active); in the assay on SK-MEL-5 melanoma it was -92.1% (active); in the assay on UACC-62 melanoma, -88.5% (active); in the assay on SK-MEL-28 melanoma, -63.6% (active). For the same compound, the growth was -99.4% (active) with SK-MEL-2 melanoma and -22.9% (active) in the assay on HL-60(TB) leukemia.
As for `COP(=O)(CC(F)(F)C(F)(F)F)OC`, the growth is -55.6% (active) in the assay with NCI-H226 lung; 99.7% in the assay on HOP-62 NSCLC; 95.9% in the assay with NCI-H460 lung; 87.4% in the assay on A549/ATCC NSCLC; 9.69% (active) in the assay with DU-145 prostate; 88.4% in the assay on SF-268 CNS. The growth was 100% with SF-295 CNS; 4.99% (active) in the assay on SF-539 CNS; -36.5% (active) in the assay with UACC-257 melanoma; -65.3% (active) in the assay on M14 melanoma; -15.2% (active) with HCT-15 colon; -35.5% (active) in the assay on HT29 colon. The growth in the assay with SNB-75 CNS was 87.5%; in the assay on SNB-19 CNS, 101%; with U251 CNS, 81.7%; with SK-MEL-5 melanoma, 80.8%; with UACC-62 melanoma it was 65.3%; in the assay with SK-MEL-28 melanoma, -58.1% (active). The growth is 25.2% with SK-MEL-2 melanoma and 8.78% (active) in the assay with HL-60(TB) leukemia.
Take `CC(C)C[C@H](NC(=O)CNC(=O)C[C@H]1O[C@@H]2OC3(C)CC[C@H]4[C@H](C)CC[C@@H]([C@H]1C)[C@@]24OO3)B(O)O`: the growth in the assay on NCI-H226 lung was -22.4% (active); with HOP-62 NSCLC it was -17% (active); in the assay with NCI-H460 lung, 13.6%; with A549/ATCC NSCLC, 32.7%; in the assay with DU-145 prostate, 42.3%; with SF-268 CNS it was 17.4%. Moreover, the growth with SF-295 CNS is -63.6% (active); in the assay on SF-539 CNS it was -93.3% (active); in the assay with UACC-257 melanoma, -56.9% (active); in the assay with M14 melanoma, -43.8% (active); in the assay with HCT-15 colon it was 22.7%; in the assay on HT29 colon it was -56% (active). For the same compound, the growth was -15.7% (active) with SNB-75 CNS; 27.4% in the assay with SNB-19 CNS; 13.7% in the assay on U251 CNS; -90.2% (active) with SK-MEL-5 melanoma; -86.6% (active) in the assay on UACC-62 melanoma; -38.5% (active) with SK-MEL-28 melanoma. Further, the growth with SK-MEL-2 melanoma was -57.3% (active).
With `O=C(/C=C/c1ccccc1)c1nc2ccccc2n1Cc1ccc(F)cc1`, the growth in the assay with NCI-H226 lung was -48.5% (active); with HOP-62 NSCLC, -26% (active); in the assay with NCI-H460 lung, -28.9% (active); in the assay on A549/ATCC NSCLC, 24.8%; in the assay on DU-145 prostate it was 2.92% (active); in the assay on SF-268 CNS, 10.8%. Also, the growth is -11% (active) in the assay on SF-295 CNS; -89.1% (active) with SF-539 CNS; -1.28% (active) with UACC-257 melanoma; -20.8% (active) with M14 melanoma; -70.1% (active) in the assay with HCT-15 colon; -49.5% (active) with HT29 colon. Moreover, the growth in the assay on SNB-75 CNS is 3.39% (active); in the assay with SNB-19 CNS it was -47.9% (active); with U251 CNS, -73.6% (active); in the assay on SK-MEL-5 melanoma, 11%; with UACC-62 melanoma it was -39% (active); in the assay on SK-MEL-28 melanoma, -26.4% (active). Besides, the values for the growth with SK-MEL-2 melanoma and with HL-60(TB) leukemia were 18.9% and -25.3% (active), respectively.

(Values after PubChem BioAssay (NCI).)
